# In all, about 220,000 compounds went through this assay and about 2,000 (0.91%) were called active. Not shown: some 2% with an inconclusive outcome. Not all results are given here. Potency and affinity values are given separately. A number with no mark means an inactive call. Cut-off read from the data, not from the text of the source: inconclusive = inhibition above about 80% without an active follow-up result; inactive = below that; test concentration not stated here.
# Experiment: M. tuberculosis H37Rv growth inhibitors, H37Rv strain (AID 1626);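 note: bacteria incubated seven days before Alamar blue readout; 0% = bacteria only wells and 100% = bacteria with antibiotic wells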
# Settings: active compounds read high, concentration not given here
row,Structure (SMILES),inhibition [%]
1,CC1(C)C(c2ccc(Cl)cc2)=[N+]([O-])C2(CCCC/C2=N\O)N1O (stereo not given),2.14
2,O=C(N/N=C/c1cc(Br)cs1)c1ccc2c(c1)OCCO2,6.73
3,O=C(CSc1nnc(-c2ccco2)n1CC1CCCO1)c1ccc(F)cc1 (stereo not given),-15.7
4,N#CCSc1nc2ccccc2c(=O)n1CC1CCCC1,-2.18
5,CC(Sc1ccc(Br)cc1)C(N)=O (stereo not given),-7.76
6,Cc1nc(N(C)C)c2sc(=S)n(-c3ccccc3)c2n1,0.72
7,C/C(=N\NS(=O)(=O)c1ccc([N+](=O)[O-])cc1)c1ccc(NC(=O)c2ccco2)cc1,-1.1
8,C=CCNC(=O)CSc1nnc(-c2ccccc2Br)n1-c1cccc(C(F)(F)F)c1,5.16
9,O=C(Nc1nc2ccccc2[nH]1)c1ccc([N+](=O)[O-])cc1,75
10,COc1cccc(C(=O)Nc2nc3ccccc3[nH]2)c1,46.1
11,O=C(NCCc1nc2ccccc2[nH]1)c1ccc(Cl)c([N+](=O)[O-])c1,-1.68
12,Cc1cc(NC(=O)c2ccc(F)cc2F)n(-c2nc3ccccc3[nH]2)n1,4.49
13,Cc1cc(C)c(OCC(=O)Nc2nc3ccccc3[nH]2)c(C)c1,9.75
14,COc1cc(C(=O)Nc2nc3ccccc3[nH]2)cc(OC)c1OC,75.8
15,CCOc1ccccc1OCC(=O)Nc1nc2ccccc2[nH]1,9.65
16,Cc1cc(NC(=O)/C=C/c2ccccc2Cl)n(-c2nc3ccccc3[nH]2)n1,66.7
17,COCCn1c(SCC(=O)Nc2sc(C)c(C)c2C#N)nnc1-c1ccc(OC)cc1,-11.5
18,CC(C)(C)C1CCc2onc(C(=O)O)c2C1 (stereo not given),-7.72
19,C/C(=N\NC(=O)Cc1c(C)[nH][nH]c1=O)c1ccc2ccccc2c1,-1.62
20,CC(C)C(=O)NNC(=O)c1cc2sccc2s1,-9.47
21,Cc1cc(Br)c(NC(=O)CCl)c(Br)c1,10
22,CC(=O)Nc1sc(N/N=C\c2ccco2)nc1-c1cccs1,2.35
23,Cc1ccc(CONC(=O)c2ccc(OC(F)F)cc2)cc1,-0.18
24,CC1(C)C(c2ccccc2)=[N+]([O-])CN1O,-10.2
25,Cc1cc(C)n(-c2nc3ccccc3[nH]c2=O)n1,-9.01

row,Structure (SMILES),inhibition [%]
1,O=S(=O)(N/N=C/c1cccc(OC2CSC2)c1)c1ccccc1,2.91
2,O=C(NCCCN1CCCC1=O)Nc1ccc(Cl)cc1,-8.24
3,Cc1c(C(=O)Nc2ccc3c4c(cccc24)CC3)cccc1[N+](=O)[O-],13.3
4,O=C(Nc1nc(-c2ccc(F)c(F)c2)cs1)c1cnccn1,10.2
5,Cc1csc(NC(=O)c2cnccn2)n1,-4.5
6,Cc1ccc(-c2cc(C(=O)Nc3nccs3)c3ccccc3n2)o1,12.8
7,Cc1ccc(-c2cc(C(=O)Nc3ccc(S(=O)(=O)Nc4nccs4)cc3)c3ccccc3n2)c(C)c1,69.9
8,O=C(Nc1nc2c(s1)CCCC2)c1cc(-c2ccncc2)nc2ccccc12,10.1
9,O=C(Nc1nccs1)c1cc(-c2ccncc2)nc2ccccc12,-1.16
10,O=C(Nc1nc2c(s1)CCCC2)c1cc(-c2ccccc2)nc2ccccc12,14.1
11,O=C(Nc1nccs1)c1cc(-c2ccccc2)nc2ccccc12,19
12,CC(C)C1(C)N=C(c2ncccc2C(=O)O)NC1=O (stereo not given),-2.93
13,Cc1nn(CC(=O)N2c3ccccc3NC(=O)C2(C)C)c(C)c1[N+](=O)[O-],0.71
14,Cc1c(NC(=O)C(C)OC(=O)Cc2ccccc2)c(=O)n(-c2ccccc2)n1C (stereo not given),-13.3
15,O=C(O)Cn1nnc2ccccc21,-9.61
16,CC(=O)Nc1ccccc1NC(=O)c1ccc(C)c(C)c1,-3.12
17,Nc1c(C(=O)N/N=C/c2ccc([N+](=O)[O-])cc2)sc2nnc(-c3ccccc3)c(-c3ccccc3)c12,-2.7
18,O=C(NCC(O)CO)c1ccc2[nH]c3ccccc3c2c1 (stereo not given),1.5
19,Cn1c(N2CCCC2)nc2c1c(=O)n(Cc1cccc(F)c1)c(=O)n2C,2.57
20,O=c1cc(-c2ccccc2)nc(N2CCN(Cc3ccccc3)CC2)[nH]1,16.3
21,Cc1nc(N2CCOCC2)c2cc(-c3ccccc3)sc2n1,5.12
22,Cc1nc(N2CCN(C)CC2)c2cc(-c3ccccc3)sc2n1,-3.54
23,Cc1ccc(SCc2cc(=O)[nH]c(N3CCN(Cc4ccc5c(c4)OCO5)CC3)n2)cc1,4.26
24,COC(=O)c1cccc(NCN2C(=O)c3ccccc3C2=O)c1,1.78
25,COc1ccc(CN2CCn3nc(C(=O)NC4CC4)cc3C2=O)cc1,0.45

row,Structure (SMILES),inhibition [%]
1,CCc1nn(CC(=O)NCCN2CCN(C)CC2)c(=O)c2cc3occc3n12,2.11
2,O=C(Nc1ccccc1F)C1CCCN(S(=O)(=O)c2ccccc2)C1 (stereo not given),1.63
3,CC(=Nc1ccc2c(c1)nc(CO)n2C)C1=C(O)CC(C)(C)CC1=O,-0.93
4,Cc1cc(=O)oc2cc(Oc3ncccn3)ccc12,-2.26
5,CC(=O)Nc1cccc(Oc2ncnc3scc(-c4ccc(C)cc4)c23)c1,17.3
6,Cc1cc(=O)oc2cc(Oc3ccc(C(N)=O)cc3[N+](=O)[O-])ccc12,-11.6
7,CCc1cc2c(C)cc(=O)oc2cc1Oc1ncccc1[N+](=O)[O-],1.8
8,CC(=O)Nc1cccc(Oc2ncnc3scc(-c4ccccc4)c23)c1,1.97
9,Cc1cc(=O)oc2cc(Oc3ccc([N+](=O)[O-])cc3[N+](=O)[O-])ccc12,51
10,O=C(COC(=O)CCSc1ccc(Cl)cc1)NCc1ccc(Cl)cc1,1.66
11,COc1ccc(CCC(=O)N/N=C\c2cccs2)cc1,36.8
12,Cc1ccc(-c2csc3nc(C(C)C)oc(=O)c23)c(C)c1,14.9
13,COc1cc(C2SC(C)C(=O)N2CCc2ccccc2)cc(OC)c1OC (stereo not given),6.28
14,O=C(N/C=C/c1ccccc1)Nc1ccc(Cl)cc1,7.4
15,COc1ccc(CC(=O)Nc2ccc3nc(C)sc3c2)cc1OC,2.65
16,Cc1nc2ccc(NC(=O)COc3ccccc3C)cc2s1,52.7
17,Cc1cccc(OCC(=O)Nc2ccc3nc(C)sc3c2)c1,89.5
18,CC(=O)c1ccc(OCC(=O)Nc2ccc3nc(C)sc3c2)cc1,56.8
19,COc1cc(CC(=O)Nc2ccc3nc(C)sc3c2)cc(OC)c1OC,-7.08
20,Cc1nc2ccc(NC(=O)COc3ccccc3)cc2s1,83.5
21,Cc1nc2ccc(NC(=O)Cc3cccc(F)c3)cc2s1,0.69
22,COc1ccc(OCC(=O)Nc2nc3ccc(NC(C)=O)cc3s2)cc1,-3.22
23,CCC(C)(C)NC(=O)C(c1cccc(OC)c1)N(C(=O)c1ccn[nH]1)c1cccc(OC)c1 (stereo not given),-8.88
24,COCCNC(=O)c1cn(C)c2ccc(S(=O)(=O)N(C)C3CCCCC3)cc2c1=O,-12
25,COc1ccc(S(=O)(=O)N(CC(=O)N2CCN(C)CC2)c2ccccc2)cc1OC,-11.1

row,Structure (SMILES),inhibition [%]
1,CCC(CC)C1C(C#N)=C(N)Oc2cc(C)oc(=O)c21 (stereo not given),-11.1
2,Cc1cc2nnc(SCC(=O)NCC3CCCO3)n2c2ccccc12 (stereo not given),-6.93
3,Cc1ccc(-c2csc(/C(C#N)=C/Nc3ccccc3SC(F)(F)F)n2)c(C)c1,-7.14
4,COc1cc(C2c3c(oc4ccccc4c3=O)C(=O)N2Cc2cccnc2)cc(OC)c1OC (stereo not given),1.59
5,CCN(C(=O)CN1c2ccccc2CC1C)c1c(N)n(Cc2ccccc2)c(=O)[nH]c1=O (stereo not given),3.3
6,CSc1nc2ccc(NC(=O)C3CC(=O)N(Cc4ccco4)C3)cc2s1 (stereo not given),7.1
7,CC(=O)c1cccc(NC(=O)C2CC(=O)N(Cc3ccccc3)C2)c1 (stereo not given),-1.4
8,O=C(NNS(=O)(=O)c1ccccc1C(F)(F)F)c1cccc(S(=O)(=O)Nc2ccccc2Cl)c1,5.57
9,CC(C)CNS(=O)(=O)c1ccc(CCC(=O)N2CCN(c3ccccc3)CC2)cc1,0.62
10,Nc1c(C(=O)NCC2CCCO2)sc2nc3c(c(-c4ccco4)c12)CC/C3=C\c1ccco1 (stereo not given),-3.62
11,O=[N+]([O-])c1cc(S(=O)(=O)C(F)(F)F)ccc1N1CCN(c2ccccc2)CC1,26.1
12,O=[N+]([O-])c1cc(S(=O)(=O)Nc2ccccc2)ccc1N1CCN(c2ccc(O)cc2)CC1,3.41
13,CC(C)c1nc2sc3c(NCc4ccccc4)ncnc3c2c2c1COC(C)(C)C2,-2.03
14,COc1ccc(C)cc1N/C(N)=N/c1nc(C)cc(C)n1,-4.57
15,Cc1ccc(N/C(N)=N/c2nc3c(c(=O)[nH]2)CCCC3)c(C)c1,6.84
16,S=C1NC2(CCCCC2)Cc2ccccc21,4.66
17,Cc1sc2nc(-c3cccnc3)[nH]c(=O)c2c1-c1ccccc1,-0.42
18,Cc1ccccc1/C=C1\CCCc2ccccc2C1=O,5.73
19,CCc1ccc(/C=C(\C)C(=O)c2c(C)cc(C)[nH]c2=O)cc1,5.72
20,CC(C)(C)C(=O)/C=c1\[nH]c(=O)/c(=C\c2ccccc2F)s1,79.9
21,COc1cccc(/C=c2\s/c(=C/C(=O)c3ccc(C)cc3)[nH]c2=O)c1OC,17.8
22,COc1ccc(/C=C2\SC(c3ccc(C)cc3)=NC2=O)cc1OC,-10.8
23,COc1ccc(C=C2C(=O)c3ccccc3C2=O)cc1O,1.77
24,COc1cc(/C=c2\s/c(=C\C(=O)C(C)(C)C)[nH]c2=O)cc(OC)c1OC,66.3
25,CC(C)(C)C(=O)/C=c1\[nH]c(=O)/c(=C\c2ccc(C#N)cc2)s1,75.3

# Reference: PubChem BioAssay AID1626 (SRMLSC, 2009)
